According to PMC4336329 (PLoS ONE, 2015):
The campaign covered roughly 310,000 compounds. About 14,000 (4.5%) showed an effect of 50% or more. Effects have a minus sign here. Shown is part of a subset that was picked to be rich in strong results.

biological target: human ether-à-go-go-related gene (hERG) potassium channel (human, UniProt Q12809); assay: primary screen, population patch clamp on CHO cells stably expressing hERG; higher = less effect of the substance
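Further: peak tail current of the secondary pulse compared with the same well before compound.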

Chain of human ether-à-go-go-related gene (hERG) potassium channel (Q12809 whole entry, looked up): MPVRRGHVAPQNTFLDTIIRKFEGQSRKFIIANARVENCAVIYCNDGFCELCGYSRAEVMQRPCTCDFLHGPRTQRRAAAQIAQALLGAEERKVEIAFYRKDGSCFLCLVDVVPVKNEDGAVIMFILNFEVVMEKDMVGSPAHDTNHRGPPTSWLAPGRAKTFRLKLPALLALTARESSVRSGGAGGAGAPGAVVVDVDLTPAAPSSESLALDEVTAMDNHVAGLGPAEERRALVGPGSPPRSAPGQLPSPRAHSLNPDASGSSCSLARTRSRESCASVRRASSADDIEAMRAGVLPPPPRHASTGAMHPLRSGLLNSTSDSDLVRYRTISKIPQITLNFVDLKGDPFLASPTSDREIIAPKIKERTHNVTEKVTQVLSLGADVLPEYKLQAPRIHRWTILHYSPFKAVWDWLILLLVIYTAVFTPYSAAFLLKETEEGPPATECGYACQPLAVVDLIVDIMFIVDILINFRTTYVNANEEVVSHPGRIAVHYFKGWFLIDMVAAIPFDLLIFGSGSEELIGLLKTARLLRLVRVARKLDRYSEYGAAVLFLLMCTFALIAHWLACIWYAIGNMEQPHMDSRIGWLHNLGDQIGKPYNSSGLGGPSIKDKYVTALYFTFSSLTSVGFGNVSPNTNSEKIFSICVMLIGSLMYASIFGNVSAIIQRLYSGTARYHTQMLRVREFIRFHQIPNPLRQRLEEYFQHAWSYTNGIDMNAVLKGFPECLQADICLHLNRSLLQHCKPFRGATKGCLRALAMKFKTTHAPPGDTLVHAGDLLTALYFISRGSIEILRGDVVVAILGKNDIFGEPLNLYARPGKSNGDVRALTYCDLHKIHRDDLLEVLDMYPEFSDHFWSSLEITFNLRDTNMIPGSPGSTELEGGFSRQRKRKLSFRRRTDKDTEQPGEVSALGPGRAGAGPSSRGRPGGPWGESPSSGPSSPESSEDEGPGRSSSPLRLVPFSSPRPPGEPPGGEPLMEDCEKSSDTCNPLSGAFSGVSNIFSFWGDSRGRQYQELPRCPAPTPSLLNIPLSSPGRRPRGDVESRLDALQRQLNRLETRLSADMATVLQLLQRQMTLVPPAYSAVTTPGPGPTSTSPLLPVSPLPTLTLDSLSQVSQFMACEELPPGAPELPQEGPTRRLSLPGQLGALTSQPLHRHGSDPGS

Point of comparison: `O=C(N/N=C/c1ccccc1)c1ccc(N2CCCC2=O)cc1`, “hERG current change (%, negative = inhibition) at 10uM” value 5.87%. Against it:
- COc1ccc(N/C=C(\C(C)=O)c2ccc(OC)c(OC)c2)cc1OC — higher, 18.2%
- CCNc1nc(N2CCOCC2)nc(N(c2ccccc2)c2ccccc2)n1 — lower, -12.9%
- CS(=O)(=O)N1CCC(C(=O)Nc2cc(Cl)cc(Cl)c2)CC1 — lower, 4.85%
- Cn1c(=O)c2c(nc(Sc3ccccc3N)n2C)n(C)c1=O — higher, 11.4%
- Cl.c1coc(Cn2nnnc2CN2CCN(C3CCCCC3)CC2)c1 — lower, -41.4%
- Cl.Fc1ccc(C(c2nnnn2Cc2ccco2)N2CCN(C3CCCCC3)CC2)cc1 (stereo not shown) — lower, -65.6%
- CC(C)C(c1nnnn1Cc1ccco1)N1CCN(C2CCCC2)CC1.Cl (stereo not shown) — lower, -3.68%
- CCCC(c1nnnn1Cc1ccco1)N1CCN(C2CCCC2)CC1 (stereo not shown) — lower, -31%
- Cl.c1ccc(C(c2nnnn2Cc2ccco2)N2CCN(C3CCCC3)CC2)cc1 (stereo not shown) — lower, -53.5%
- CC(C)CC(c1nnnn1Cc1ccco1)N1CCN(C2CCCC2)CC1.Cl (stereo not shown) — lower, -38.1%
- N#Cc1nc(COc2ccccc2)oc1N1CCOCC1 — lower, -19.6%
- Cc1ccc(NC(=O)/C=C\C(=O)NCC(=O)O)cc1 — lower, 0.434%
- CC(=O)C1=C(C)Nc2ncnn2C1c1ccc(Cl)cc1Cl (stereo not shown) — lower, 2.23%
- Cn1cc(CN2CCC(n3nccc3NC(=O)Cc3ccccc3)CC2)cn1 — lower, -41.8%
- Cc1ccc(C(=O)N2CCN(c3ccc(NC(=O)c4cccnc4)cc3)CC2)cc1 — lower, -38.8%
- Cc1ccccc1C(=O)N1CCN(c2ccc(NC(=O)c3cccnc3)cc2)CC1 — lower, -23%
- COc1ccc(C(=O)N2CCN(c3ccc(NC(=O)c4cccnc4)cc3)CC2)cc1 — lower, -53.7%
- CCc1ccc(C(=O)N2CCN(c3ccc(NC(=O)c4cccnc4)cc3)CC2)cc1 — lower, -71.3%
- O=C(Nc1ccc(N2CCN(C(=O)c3ccccc3)CC2)cc1)c1cccnc1 — lower, -1.77%
- COc1ccc(NC(=O)c2cccnc2)cc1 — lower, -11.1%
- C=CCN1C(=O)C(C)(C)N(C(=O)c2cccc([N+](=O)[O-])c2)c2ccccc21 — lower, -16.4%
- Cc1ccc[n+](C2C(c3ccc([N+](=O)[O-])cc3)C(C#N)=C([S-])NC2(O)C2CC2)c1 (stereo not shown) — lower, 0.00258%
- O=C(CCCN1C(=O)c2ccccc2C1=O)NCC1CCCO1 (stereo not shown) — higher, 12.2%
- COc1cc(SC)ccc1C(=O)Nc1ccc2c(c1)OCCO2 — lower, -18.4%
- CCCCc1c(C)nn(-c2nnc3c4ccccc4n(C)c3n2)c1C — lower, -4.7%
- CCCC1=Nc2cc(C(=O)NCCCN3CCOCC3)ccc2Sc2ccccc21 — lower, -9.32%
- O=C(Nc1cccc(S(=O)(=O)N2CCOCC2)c1)c1cc([N+](=O)[O-])ccc1N1CCOCC1 — lower, -15.2%
- CN(C)S(=O)(=O)c1ccc(N2CCCC2)c(C(=O)Nc2cccc(F)c2)c1 — lower, 0.224%
- O=C(Nc1cccc(S(=O)(=O)N2CCCCC2)c1)c1cc([N+](=O)[O-])ccc1N1CCOCC1 — lower, -64.2%
- COc1ccc(NC(=O)c2cc([N+](=O)[O-])ccc2N2CCCCC2)cc1 — lower, 4.86%
- CC(=O)Nc1cccc(NC(=O)c2cc([N+](=O)[O-])ccc2N2CCCCC2)c1 — lower, -69.3%
- Cc1ccc(NC(=O)c2cc([N+](=O)[O-])ccc2N2CCCC2)cc1 — lower, -0.291%
- CN(C)S(=O)(=O)c1cccc(NC(=O)c2cc([N+](=O)[O-])ccc2N2CCCCC2)c1 — lower, -53%
- CN(C)S(=O)(=O)c1ccc(N2CCCC2)c(C(=O)Nc2ccccc2)c1 — lower, -23.5%
- O=C(Nc1cccc(C(F)(F)F)c1)c1cc(S(=O)(=O)N2CCCCC2)ccc1N1CCOCC1 — lower, -8.02%
- N#CC(C#N)=Cc1cccn1-c1ccc(C(=O)O)cc1 — higher, 15.5%
- CC(C)NC(=O)CN1C(=O)C(=O)c2ccccc21 — lower, -9.78%
- Cc1nc2ccc(S(=O)(=O)NC(C(=O)N3CCCC3)C(C)C)cc2s1 (stereo not shown) — higher, 7.12%
- COc1cc2c(cc1OC)CN(C(=O)c1ccc(S(=O)(=O)N3CCCCCC3)cc1)CC2 — lower, -27.3%
- Cc1nnc(NC(=O)CSc2nc3c(c(=O)n2C)SC(C)C3)s1 (stereo not shown) — lower, 4.1%
- Cc1ccc(-c2nnc(SCC(=O)NNC(=O)COc3cccc4ccccc34)n2C)cc1 — lower, 5.74%
- COc1cccc(/C=N/NC(=O)c2ccc(N3CCCC3=O)cc2)c1 — lower, -19.8%
- O=C(N/N=C/c1cccc(Br)c1)c1ccc(N2CCCC2=O)cc1 — lower, -57.6%
- CC(Oc1ccc([N+](=O)[O-])cc1)C(=O)NCC1CCCO1 (stereo not shown) — lower, -7.02%
- COc1ccccc1N1C(=O)c2cccc3c(N(C)CCO)ccc(c23)C1=O — lower, 5.75%
- COCCCNCCC(CCC(C)C)c1ccc2c(c1)OCO2.Cl (stereo not shown) — lower, -80.2%
- COCCCNC(=O)c1ccc2c(c1)OCO2 — lower, -9.98%
- CC(NC(=O)C1CCC1)c1ccc2c(c1)OCO2 (stereo not shown) — lower, -5.51%
- Fc1ccc(C(CCNCc2ccccn2)c2ccc(Cl)cc2)cc1 (stereo not shown) — lower, -77.5%
- Cl.Fc1ccc(-c2ccc(CNCc3ccccn3)o2)cc1 — lower, -25.4%
- COCCCNS(=O)(=O)c1ccc2c(c1)OCCO2 — higher, 6.53%
- Fc1cccc(CCNCc2ccccn2)c1 — lower, -6.71%
- Fc1ccccc1CNCCc1ccc2c(c1)OCO2 — lower, -7.43%
- CCNCCC(CCC(C)C)c1ccc2c(c1)OCO2 (stereo not shown) — lower, -72%
- Cl.Fc1ccccc1CNCCC(Cc1ccccc1)c1ccc2c(c1)OCO2 (stereo not shown) — lower, -50.6%
- CCc1ccccc1NC(=O)NC(C)c1ccc2c(c1)OCO2 (stereo not shown) — higher, 14%
- CC(=O)N(CCC(Cc1ccccc1)c1ccc2c(c1)OCO2)Cc1ccccc1F (stereo not shown) — higher, 7.53%
